Experimental data: PubChem BioAssay (NCI)
About 83,000 compounds went through this panel and 20% of them were active in at least one assay; those are over-represented in the sample as a whole.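 Step 1: grow cells in 96-well plates. Step 2: add test compound at a single concentration. Step 3: incubate 48 h. Step 4: record percent growth.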 Calls of active or inactive are those of the source. Rule for the calls: active = growth percent below 10; inactive = the rest.

Legend:
Assay in all cases: NCI-60 one-dose screen, 48 h (100 = growth as untreated, 0 = no growth, -100 = all killed)
Conditions in all cases: 10 µM unless noted
SR leukemia = system: SR leukemia
RPMI-8226 leukemia = system: RPMI-8226 leukemia
OVCAR-8 ovarian = system: OVCAR-8 ovarian
OVCAR-5 ovarian = system: OVCAR-5 ovarian
OVCAR-4 ovarian = system: OVCAR-4 ovarian
SK-OV-3 ovarian = system: SK-OV-3 ovarian
IGROV1 ovarian = system: IGROV1 ovarian
OVCAR-3 ovarian = system: OVCAR-3 ovarian
HS 578T breast = system: HS 578T breast
NCI/ADR-RES ovarian = system: NCI/ADR-RES ovarian

Measured: growth

Cc1ccc(C)c(NC2=C(Cl)C(=O)c3nc(C)ccc3C2=O)c1
inactive: SK-OV-3 ovarian 93%
active: SR leukemia 1.99% | RPMI-8226 leukemia -41.9% | OVCAR-8 ovarian 9.92% | OVCAR-5 ovarian -71.8% | OVCAR-4 ovarian -96% | IGROV1 ovarian -66.8% | OVCAR-3 ovarian -97.4% | HS 578T breast -24.8% | NCI/ADR-RES ovarian -6.86%

COc1ccc2[nH]cc(/C=N/Nc3ccnc4cc(Cl)ccc34)c2c1
active: SR leukemia -27.1% | RPMI-8226 leukemia -62.8% | OVCAR-8 ovarian -70% | OVCAR-5 ovarian -100% | OVCAR-4 ovarian -100% | SK-OV-3 ovarian -95.6% | IGROV1 ovarian -94.6% | OVCAR-3 ovarian -82.1% | HS 578T breast -49.6% | NCI/ADR-RES ovarian -60.4%

CC1=C(C)C(=O)C(Nc2cccc(C(F)(F)F)c2)=C(Br)C1=O
active: RPMI-8226 leukemia -10.8%
inactive: SR leukemia 26.1% | OVCAR-8 ovarian 97% | OVCAR-5 ovarian 128% | OVCAR-4 ovarian 81.4% | SK-OV-3 ovarian 86% | IGROV1 ovarian 74.8% | OVCAR-3 ovarian 103% | HS 578T breast 99.4% | NCI/ADR-RES ovarian 103%

NCCNC(=O)c1cccc(COc2ccccc2NC(=O)c2cc(Br)c(Br)[nH]2)c1
inactive: RPMI-8226 leukemia 86.8% | OVCAR-8 ovarian 64.6% | OVCAR-5 ovarian 101% | OVCAR-4 ovarian 103% | SK-OV-3 ovarian 136% | IGROV1 ovarian 88% | OVCAR-3 ovarian 103% | HS 578T breast 100% | NCI/ADR-RES ovarian 96.7%
active: SR leukemia 8.3%

N#Cc1c(-c2cccs2)cc(-c2cnccn2)nc1SCC(=O)N/N=C/c1cccs1
inactive: SR leukemia 74.7% | RPMI-8226 leukemia 25.1% | OVCAR-8 ovarian 56.3% | OVCAR-5 ovarian 82.8% | OVCAR-4 ovarian 72.1% | SK-OV-3 ovarian 56.5% | IGROV1 ovarian 74.6% | OVCAR-3 ovarian 62.3% | HS 578T breast 58.7% | NCI/ADR-RES ovarian 52.9%

COC(=O)c1ccc(NC2=C(Cl)C(=O)c3nc(C)ccc3C2=O)cc1
inactive: SR leukemia 22.3% | RPMI-8226 leukemia 36.9% | OVCAR-8 ovarian 70.1% | OVCAR-5 ovarian 105% | OVCAR-4 ovarian 58.5% | SK-OV-3 ovarian 125% | IGROV1 ovarian 41.4% | OVCAR-3 ovarian 63.6% | HS 578T breast 71.5% | NCI/ADR-RES ovarian 19.7%

Cc1ccc(/C(N)=N/C(N)=N/c2nc3ccccc3s2)cc1
inactive: SR leukemia 21.1% | RPMI-8226 leukemia 78.3% | OVCAR-8 ovarian 78.8% | OVCAR-5 ovarian 111% | OVCAR-4 ovarian 105% | SK-OV-3 ovarian 134% | IGROV1 ovarian 67.3% | OVCAR-3 ovarian 106% | HS 578T breast 112% | NCI/ADR-RES ovarian 31.1%

O=C(CCCCCCNC(=O)C(O)(O)C(F)(F)F)Nc1ncc(-c2ccccc2)s1
inactive: SR leukemia 10.9% | RPMI-8226 leukemia 14.6% | OVCAR-4 ovarian 18.9%
active: OVCAR-8 ovarian -2.23% | OVCAR-5 ovarian -0.912% | SK-OV-3 ovarian -23.8% | IGROV1 ovarian -23.5% | OVCAR-3 ovarian -43% | HS 578T breast 0.452% | NCI/ADR-RES ovarian 2.08%

Cc1[nH]c(C(=O)Nc2ccccc2OCc2cccc(C(=O)NC3CCCNC3)c2)c(Cl)c1Cl (stereo not given)
active: SR leukemia -30.5% | RPMI-8226 leukemia -19.1% | OVCAR-8 ovarian -44.3% | OVCAR-5 ovarian -87.8% | OVCAR-4 ovarian -73.4% | IGROV1 ovarian -71.3% | OVCAR-3 ovarian -85.7% | NCI/ADR-RES ovarian -2.67%
inactive: SK-OV-3 ovarian 108% | HS 578T breast 93%

CC(Nc1c(C#N)cnc2ccc(-c3cncc(O)c3)cc12)c1ccccc1 (stereo not given)
active: SR leukemia 6.19% | OVCAR-4 ovarian -17.5% | SK-OV-3 ovarian -3.84% | IGROV1 ovarian -20.3% | OVCAR-3 ovarian 7.92% | HS 578T breast -18.3%
inactive: RPMI-8226 leukemia 11.3% | OVCAR-8 ovarian 13% | OVCAR-5 ovarian 25.6% | NCI/ADR-RES ovarian 12.4%

O=C1CSC(c2cn(-c3ccccc3)nc2-c2ccc(Cl)cc2)N1c1ccccc1 (stereo not given)
inactive: SR leukemia 109% | RPMI-8226 leukemia 103% | OVCAR-8 ovarian 104% | OVCAR-5 ovarian 112% | OVCAR-4 ovarian 110% | SK-OV-3 ovarian 114% | IGROV1 ovarian 114% | OVCAR-3 ovarian 124% | HS 578T breast 108% | NCI/ADR-RES ovarian 104%

C=C(C)[C@@H]1CC[C@]2(C(=O)NC3CCCCC3)CC[C@]3(C)[C@H](CC[C@@H]4[C@@]5(C)CC[C@H](N)C(C)(C)[C@@H]5CC[C@]43C)[C@@H]12
inactive: RPMI-8226 leukemia 39% | OVCAR-8 ovarian 101% | OVCAR-5 ovarian 115% | OVCAR-4 ovarian 96.4% | SK-OV-3 ovarian 117% | IGROV1 ovarian 113% | OVCAR-3 ovarian 101% | HS 578T breast 95.8% | NCI/ADR-RES ovarian 97.5%
active: SR leukemia 1.36%

NC1C2CCC1CN(c1cnc(C(=O)Nc3cc(F)cc4cccnc34)cn1)C2 (stereo not given)
inactive: RPMI-8226 leukemia 57% | OVCAR-8 ovarian 86% | OVCAR-5 ovarian 66.7% | OVCAR-4 ovarian 18.5% | SK-OV-3 ovarian 97.1% | IGROV1 ovarian 16.3% | OVCAR-3 ovarian 46.3% | HS 578T breast 68.8% | NCI/ADR-RES ovarian 79.4%
active: SR leukemia 5.29%

O=C(CN1CCN(c2cc(=O)[nH]c3ccc(F)cc23)CC1)N(c1ccccc1)c1ccccc1
inactive: SR leukemia 90.8% | RPMI-8226 leukemia 115% | OVCAR-8 ovarian 108% | OVCAR-5 ovarian 102% | OVCAR-4 ovarian 101% | SK-OV-3 ovarian 109% | IGROV1 ovarian 99.8% | OVCAR-3 ovarian 109% | HS 578T breast 101% | NCI/ADR-RES ovarian 102%

C#C[C@]1(O)CC[C@H]2[C@@H]3CC=C4c5sc(Nc6cc(C)cc(C)c6)nc5CC[C@]4(C)[C@H]3CC[C@@]21C
active: RPMI-8226 leukemia -27.3% | SK-OV-3 ovarian -38.7% | HS 578T breast -10.8%
inactive: SR leukemia 11.6% | OVCAR-8 ovarian 53% | OVCAR-5 ovarian 54.5% | OVCAR-4 ovarian 47.7% | IGROV1 ovarian 46.8% | OVCAR-3 ovarian 48.9% | NCI/ADR-RES ovarian 47.7%

C#CCOc1cccc(-c2nc(N)nc(Nc3ccccc3SSc3ccccc3Nc3nc(N)nc(-c4cccc(OCC#C)c4)n3)n2)c1
inactive: RPMI-8226 leukemia 22% | OVCAR-8 ovarian 16.7% | OVCAR-5 ovarian 45% | OVCAR-4 ovarian 80.9% | SK-OV-3 ovarian 91.5% | OVCAR-3 ovarian 79.7% | HS 578T breast 51.9%
active: SR leukemia -16.2% | IGROV1 ovarian -5.3% | NCI/ADR-RES ovarian 5.66%

Cc1ccc(NC(=O)Nc2nc3ccc([N+](=O)[O-])cc3s2)cc1
inactive: SR leukemia 20.3% | OVCAR-8 ovarian 12.8% | OVCAR-5 ovarian 10.3% | IGROV1 ovarian 16.8% | HS 578T breast 15.2%
active: RPMI-8226 leukemia 2.09% | OVCAR-4 ovarian -6.09% | SK-OV-3 ovarian -12.4% | OVCAR-3 ovarian -0.465% | NCI/ADR-RES ovarian 2.65%

Cc1ccc(S(=O)(=O)NCCCNc2nccc(-c3[nH]c(-c4ccccc4)nc3-c3ccc(F)c(O)c3)n2)cc1
inactive: SR leukemia 33.8% | RPMI-8226 leukemia 53.7% | OVCAR-8 ovarian 86.7% | OVCAR-5 ovarian 143% | OVCAR-4 ovarian 107% | SK-OV-3 ovarian 117% | IGROV1 ovarian 99% | OVCAR-3 ovarian 132% | HS 578T breast 99.6% | NCI/ADR-RES ovarian 104%

Cc1ccc(-c2cc3nc(C(Cl)Cl)nc(-c4ccc(S(=O)(=O)N(C)C)cc4)n3n2)cc1
inactive: SR leukemia 68.7% | RPMI-8226 leukemia 86.9% | OVCAR-8 ovarian 65.5% | OVCAR-5 ovarian 106% | OVCAR-4 ovarian 94.3% | SK-OV-3 ovarian 101% | IGROV1 ovarian 95% | OVCAR-3 ovarian 108% | HS 578T breast 105% | NCI/ADR-RES ovarian 78.8%

COC(=O)c1cccc(NC2=CC(=O)C(C)=C(C)C2=O)c1
inactive: SR leukemia 45.5% | RPMI-8226 leukemia 80.8% | OVCAR-8 ovarian 87.9% | OVCAR-5 ovarian 109% | OVCAR-4 ovarian 24.3% | SK-OV-3 ovarian 105% | IGROV1 ovarian 89.5% | HS 578T breast 116% | NCI/ADR-RES ovarian 87.2%
active: OVCAR-3 ovarian 8.14%

CN1CCN(c2ccc(Nc3nc(NCCCNS(=O)(=O)c4cccc(F)c4)c4sccc4n3)cc2)CC1
inactive: OVCAR-8 ovarian 50.2% | OVCAR-5 ovarian 73.4% | OVCAR-4 ovarian 18.3% | SK-OV-3 ovarian 115% | IGROV1 ovarian 68.9% | HS 578T breast 50.4% | NCI/ADR-RES ovarian 70.8%
active: SR leukemia 9.04% | RPMI-8226 leukemia 7.54% | OVCAR-3 ovarian 9.74%

CCN(CC)CCOc1ccc(C(=C(C)Cc2ccc(OC)cc2)c2ccc(OCCN(CC)CC)cc2)cc1
inactive: OVCAR-8 ovarian 74.5% | OVCAR-5 ovarian 77.4% | OVCAR-4 ovarian 89.1% | SK-OV-3 ovarian 93.5% | IGROV1 ovarian 68.9% | OVCAR-3 ovarian 31.2% | HS 578T breast 72.9% | NCI/ADR-RES ovarian 85.4%
active: SR leukemia -26.6% | RPMI-8226 leukemia -25%

CN1CCN(c2ccc(Nc3nc(NCCNC(=O)c4ccc(F)cc4)c4sccc4n3)cc2)CC1
active: SR leukemia 0.604%
inactive: RPMI-8226 leukemia 32.1% | OVCAR-8 ovarian 77.4% | OVCAR-5 ovarian 85.3% | OVCAR-4 ovarian 61.1% | SK-OV-3 ovarian 125% | IGROV1 ovarian 87.7% | OVCAR-3 ovarian 86.2% | HS 578T breast 75.6% | NCI/ADR-RES ovarian 88.5%

CCOP(=O)(OCC)OC[C@]12CCC(C)(C)CC1C1=CC[C@@H]3[C@@]4(C)CCCNC(C)(C)[C@@H]4CC[C@@]3(C)[C@]1(C)CC2 (stereo not given in full)
active: SR leukemia -24.1% | RPMI-8226 leukemia -1.77%
inactive: OVCAR-8 ovarian 90.2% | OVCAR-5 ovarian 102% | OVCAR-4 ovarian 80.9% | SK-OV-3 ovarian 112% | IGROV1 ovarian 44.5% | OVCAR-3 ovarian 97.1% | HS 578T breast 88.7% | NCI/ADR-RES ovarian 73.7%

CN(C)S(=O)(=O)c1ccc(-c2nc(C(Cl)Cl)nc3cc(-c4ccccc4)nn23)cc1
inactive: SR leukemia 36.2% | RPMI-8226 leukemia 86.8% | OVCAR-8 ovarian 60.7% | OVCAR-5 ovarian 90% | OVCAR-4 ovarian 90.5% | SK-OV-3 ovarian 92.2% | IGROV1 ovarian 66% | OVCAR-3 ovarian 93.5% | HS 578T breast 109% | NCI/ADR-RES ovarian 69.5%

CCOC(=O)c1ccc(NC2=C(Cl)C(=O)c3nc(C)ccc3C2=O)cc1
inactive: SR leukemia 22.6% | OVCAR-8 ovarian 68.4% | OVCAR-5 ovarian 91.5% | SK-OV-3 ovarian 94.4% | HS 578T breast 50.2% | NCI/ADR-RES ovarian 45.9%
active: RPMI-8226 leukemia 4.69% | OVCAR-4 ovarian -62.7% | IGROV1 ovarian 7.95% | OVCAR-3 ovarian -18.8%
